Experimental findings from PubChem BioAssay (NCATS) are described below.

Molecules are shown by their SMILES. Inconclusive results are not listed. Active and inactive are the calls of the source. The call rests on the fitted dose curve; in most records, active means well fitted curve in the direction sought with a large enough effect; inconclusive means small, poorly fitted or top-dose-only effect, or another doubt; inactive means no such curve, though single readings can be large; an effect the other way counts as inactive or inconclusive. Non-standard residues stand in square brackets, D forms with d. Residues, ends and D or L forms follow the SMILES beside them. Peptide text beside a SMILES is read from it. *: point of attachment. Sta = CC(C)C[C@H](N)[C@@H](O)CC(=O)O; Isovaleryl = CC(C)CC(=O)*

Assay [1] can be described thus: Quantitative High-Throughput drug screen in 47 multiple myeloma cell lines against the NCATS MIPE library collection: H1112_PLB cell viability assay (AID 1918967; further: nearly all actives have a fitted effect of over 30% in size; further: potency means the concentration at half of the fitted maximal effect). The procedure, abridged:
(§1)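 Viability readout: CellTiter-Glo luminescence following 5 min room-temperature incubation with reagent. Prior exposure: 48 h, 37C, humidified 5% CO2, 500 cells per well.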

Assay [2] is described as follows: Quantitative High-Throughput drug screen in 47 multiple myeloma cell lines against the NCATS MIPE library collection: Karpas25_ECACC cell viability assay (AID 1918968; further: nearly all actives have a fitted effect of over 35% in size; further: potency means the concentration at half of the fitted maximal effect). The procedure, abridged:
as §1

Assay [3] is described as follows: Quantitative High-Throughput drug screen in 47 multiple myeloma cell lines against the NCATS MIPE library collection: KMS27_JCRB cell viability assay (AID 1918970). Further: nearly all actives have a fitted effect of over 30% in size. Further: potency means the concentration at half of the fitted maximal effect. The procedure, abridged:
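KMS27_JCRB myeloma cells, 500 per well, exposed 48 h at 37 C, 5% CO2 to MIPE 4.0 compounds. Viability from ATP by CellTiter-Glo luminescence, normalized to DMSO (100%) and medium-only (0%) wells.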

Assay [4] is described as follows: Quantitative High-Throughput drug screen in 47 multiple myeloma cell lines against the NCATS MIPE library collection: KMS12BM_JCRB cell viability assay (AID 1918971). Further: nearly all actives have a fitted effect of over 35% in size. Further: potency means the concentration at half of the fitted maximal effect. The essentials: (§2)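 qHTS of the MIPE 4.0 collection: 500 myeloma cells/well, 48 h drug exposure at 37C in 5% CO2, then CellTiter-Glo for 5 min at room temperature before luminescence reading.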
A short description of assay [5]: Quantitative High-Throughput drug screen in 47 multiple myeloma cell lines against the NCATS MIPE library collection: KMS12PE_JCRB cell viability assay (AID 1918972). Further: nearly all actives have a fitted effect of over 30% in size. The procedure, abridged:
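Approved and investigational drugs from MIPE 4.0 were added by pin tool to 500 cells per well. After 48 hours at 37C, ATP-based CellTiter-Glo luminescence indicated remaining viability.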

The nature of assay [6]: Quantitative High-Throughput drug screen in 47 multiple myeloma cell lines against the NCATS MIPE library collection: KMS20_JCRB cell viability assay (AID 1918973). Further: nearly all actives have a fitted effect of over 45% in size. Further: potency means the concentration at half of the fitted maximal effect. The procedure, abridged: as §1
Assay [7] is described as follows: Quantitative High-Throughput drug screen in 47 multiple myeloma cell lines against the NCATS MIPE library collection: KMS26_JCRB cell viability assay (AID 1918975). Further: nearly all actives have a fitted effect of over 45% in size. Further: potency means the concentration at half of the fitted maximal effect. The essentials:
as §2

A short description of assay [8]: Quantitative High-Throughput drug screen in 47 multiple myeloma cell lines against the NCATS MIPE library collection: MOLP8_DSMZ cell viability assay (AID 1918977). Further: nearly all actives have a fitted effect of over 45% in size. Further: potency means the concentration at half of the fitted maximal effect. The procedure, abridged:
(§3)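 MIPE 4.0 approved/investigational drugs; 500 cells/well; 48 h 37 °C humidified 5% CO2; CTG luminescence readout; DMSO = 100%, media = 0% viability.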

Assay [9] can be described thus: Quantitative High-Throughput drug screen in 47 multiple myeloma cell lines against the NCATS MIPE library collection: NCIH929_DSMZ cell viability assay (AID 1918978). Further: nearly all actives have a fitted effect of over 35% in size. Further: potency means the concentration at half of the fitted maximal effect. The essentials: as §3
Assay [10] in a line: Quantitative High-Throughput drug screen in 47 multiple myeloma cell lines against the NCATS MIPE library collection: MM1R_ATCC cell viability assay (AID 1918981). Further: nearly all actives have a fitted effect of over 35% in size. Further: potency means the concentration at half of the fitted maximal effect. The procedure, abridged: as §3
Assay [11] can be described thus: Quantitative High-Throughput drug screen in 47 multiple myeloma cell lines against the NCATS MIPE library collection: L363_DSMZ cell viability assay (AID 1918984). Further: nearly all actives have a fitted effect of over 40% in size. The essentials:
as §3

A short description of assay [12]: Quantitative High-Throughput drug screen in 47 multiple myeloma cell lines against the NCATS MIPE library collection: KMS34_JCRB cell viability assay (AID 1918985). Further: nearly all actives have a fitted effect of over 40% in size. Further: potency means the concentration at half of the fitted maximal effect. The procedure, abridged:
as §3

A short description of assay [13]: Quantitative High-Throughput drug screen in 47 multiple myeloma cell lines against the NCATS MIPE library collection: LP1_DSMZ cell viability assay (AID 1918982). Further: nearly all actives have a fitted effect of over 35% in size. Further: potency means the concentration at half of the fitted maximal effect. The essentials:
as §3

The nature of assay [14]: Quantitative High-Throughput drug screen in 47 multiple myeloma cell lines against the NCATS MIPE library collection: KMS28PE_JCRB cell viability assay (AID 1918983). Further: nearly all actives have a fitted effect of over 35% in size. Further: potency means the concentration at half of the fitted maximal effect. The essentials: as §3
A short description of assay [15]: Quantitative High-Throughput drug screen in 47 multiple myeloma cell lines against the NCATS MIPE library collection: JJN3_DSMZ cell viability assay (AID 1918966; further: nearly all actives have a fitted effect of over 50% in size; further: potency means the concentration at half of the fitted maximal effect). The procedure, abridged: as §1
Assay [16] is described as follows: Quantitative High-Throughput drug screen in 47 multiple myeloma cell lines against the NCATS MIPE library collection: MMM1_PLB cell viability assay (AID 1918976). The essentials:
as §3

Assay [17] can be described thus: Quantitative High-Throughput drug screen in 47 multiple myeloma cell lines against the NCATS MIPE library collection: OCIMY1_PLB cell viability assay (AID 1918979). Further: nearly all actives have a fitted effect of over 35% in size. Further: potency means the concentration at half of the fitted maximal effect. The essentials:
as §3

A short description of assay [18]: Quantitative High-Throughput drug screen in 47 multiple myeloma cell lines against the NCATS MIPE library collection: MM1S_ATCC cell viability assay (AID 1918980). Further: nearly all actives have a fitted effect of over 45% in size. Further: potency means the concentration at half of the fitted maximal effect. The procedure, abridged: as §3
Assay [19] can be described thus: Quantitative High-Throughput drug screen in 47 multiple myeloma cell lines against the NCATS MIPE library collection: KMS21BM_JCRB cell viability assay (AID 1918974). The conditions noted are these: ATP luminescence, 48 h; viability: at 45.8 µM (top of the series) unless noted. The procedure, abridged: as §1

Regarding `C[C@H](Cn1cnc2c(N)ncnc21)OCP(=O)(O)O`, the Potency entry in assay [1], in assay [2], in [3], in assay [4], in assay [5] and in [6] was “inactive” in each case. The Potency result in [7], in assay [8], in [9], in [10], in assay [11] and in assay [12] was “inactive” in each case.
Turning to `c1ccc2[nH]c(-c3cscn3)nc2c1`, the Potency entry in assay [1], in assay [2], in assay [4], in assay [5], in assay [8] and in assay [9] was “inactive” each time. The Potency result in assay [10], in assay [13], in assay [14] and in assay [12] was “inactive” throughout.
As to `CCCOc1ccc2nc(NC(=O)OC)[nH]c2c1`, the Potency in assay [15] was 5.26 µM (active); in [2], 0.105 µM (active); in assay [4], 0.0066 µM (active); in [7], 1.05 µM (active); in assay [16] it was 1.32 µM (active); in assay [9], 1.48 µM (active). Besides, the Potency in [10] is 0.0083 µM (active); in [14], 6.6 nM (active); in assay [12], 0.0059 µM (active).
On to `CC1=C(C(=O)O)N2C(=O)[C@@H](NC(=O)[C@H](N)C3=CCC=CC3)[C@H]2SC1`, for which the Potency entry in assay [1], in [2], in [4], in [5], in assay [7] and in [8] was “inactive” each time. Moreover, the Potency result in assay [9], in assay [17], in assay [10], in assay [13] and in assay [12] was “inactive” throughout.
`C[C@H](Cc1ccc(O)c(O)c1)[C@@H](C)Cc1ccc(O)c(O)c1`: the Potency was 14.8 µM (active) in assay [15]; 14.8 µM (active) in assay [2]; 9.35 µM (active) in assay [3]; 16.6 µM (active) in [4]; 23.5 µM (active) in assay [7]; 6.62 µM (active) in assay [16]. Also, the Potency is 5.26 µM (active) in [8]; 9.35 µM (active) in assay [9]; 18.7 µM (active) in assay [17]; 20.9 µM (active) in assay [18]; 20.9 µM (active) in [10]; 18.7 µM (active) in assay [13]. In [12], the Potency is 16.6 µM (active). The Potency result in assay [14] is “inactive”.
Regarding `CN(C)CCc1c[nH]c2ccc(Cn3cncn3)cc12`, the Potency result in [1], in [2], in assay [4], in [7], in assay [9] and in [17] was “inactive” in each case. For the same compound, the Potency result in [10], in [13] and in assay [12] was “inactive” in each case. Moreover, the Potency in assay [3] is 16.6 µM (active).
Regarding `O=c1c(O)c(-c2ccc(O)cc2O)oc2cc(O)cc(O)c12`, the Potency entry in [1], in [8] and in assay [17] was “inactive” in each case. Besides, the values for the Potency in assay [2], in [4] and in assay [18] were 10.5 µM (active), 2.09 µM (active) and 0.833 µM (active), respectively.
Regarding `CN(C)CCCC1(c2ccc(F)cc2)OCc2cc(C#N)ccc21` (stereo not given), the results for the Potency in assay [1] and in [18] were 8.33 µM (active) and 18.7 µM (active), respectively. The Potency entry in [2], in assay [3], in assay [5], in [7], in assay [17] and in assay [13] was “inactive” each time. In addition, the Potency entry in assay [12] is “inactive”.
For the compound `COC(=O)[C@H](Cc1ccccc1)NC(=O)[C@@H](N)CC(=O)O` (H-Asp-Phe-OMe), the Potency entry in [1], in [2], in [4], in assay [5], in assay [9] and in assay [17] was “inactive” each time. In addition, the Potency entry in [18], in [10], in [13], in assay [14] and in assay [12] was “inactive” throughout.
In the case of `CC(C)CC(=O)N[C@H](C(=O)N[C@H](C(=O)N[C@@H](CC(C)C)[C@@H](O)CC(=O)N[C@@H](C)C(=O)N[C@@H](CC(C)C)[C@@H](O)CC(=O)O)C(C)C)C(C)C` (Isovaleryl-VV[Sta]A[Sta]-OH), the Potency entry in [15], in [5], in assay [7], in [8], in [17] and in assay [10] was “inactive” each time. In addition, the Potency result in [13], in assay [14] and in [11] was “inactive” in each case.
Turning to `NCCCCNCCCN`, the Potency was 2.96 µM (active) in [15]; 18.7 µM (active) in assay [2]; 20.9 µM (active) in assay [4]; 18.7 µM (active) in [6]; 3.72 µM (active) in [7]; 10.5 µM (active) in assay [16]. In addition, the Potency is 4.18 µM (active) in [8]; 18.7 µM (active) in [9]; 10.5 µM (active) in assay [17]; 3.32 µM (active) in assay [18]; 2.96 µM (active) in assay [10]; 16.6 µM (active) in assay [13]. In addition, in assay [12], the Potency is 9.35 µM (active).
Take `O=c1ccc2ccc(O)c(O)c2o1`: the Potency in assay [15] was 16.6 µM (active); in assay [2], 3.32 µM (active); in assay [4], 18.7 µM (active); in assay [16], 7.43 µM (active); in assay [18] it was 4.18 µM (active). Besides, the Potency result in assay [17] and in assay [14] was “inactive” throughout.
Consider `O=c1oc2cc(O)ccc2s1`, for which the Potency entry in assay [1], in assay [4], in assay [5], in assay [7], in assay [9] and in assay [17] was “inactive” in each case. The Potency result in assay [10], in [14] and in [11] was “inactive” each time. The Potency in [2] was 7.43 µM (active); in assay [16], 16.6 µM (active); in assay [18], 0.935 µM (active).
`O=C(OC1C[C@H]2CC[C@@H](C1)[N+]21CCCC1)C(O)(c1ccccc1)c1ccccc1` (stereo not given in full): the Potency result in assay [1], in assay [2], in assay [4], in assay [5], in assay [19] and in [7] was “inactive” each time. In addition, the Potency entry in assay [8], in [9], in [18], in [10], in assay [13] and in assay [14] was “inactive” in each case.
